This note sets out measurements from ChEMBL document CHEMBL1157539, “Thousands of chemical starting points for antimalarial lead identification” (Nature, 2010).

Format in all cases: functional
The test system of assay [1] is Plasmodium falciparum. Nature of the assay: GSK_TCMDC: Inhibition of Plasmodium falciparum 3D7 in whole red blood cells, using parasite LDH activity as an index of growth. Test compounds present at 2uM.
In assay [2] the test system is Plasmodium falciparum. Description: GSK_TCMDC: Inhibition of Plasmodium falciparum Dd2 in whole red blood cells, using parasite LDH activity as an index of growth. Test compounds present at 2uM.
Another assay deals with HepG2. Nature of the assay: GSK_TCMDC: Percent inhibition of human HepG2 cell line. Test compounds present at 10uM.

As to `COc1ccc(CN2CCCN(Cc3cccc(C(=O)Nc4ccc(C)c(F)c4)c3)CC2)cc1.O=C(O)C(F)(F)F`, the Inhibition in the assay on Plasmodium falciparum [1] came out at 83%; in the assay with Plasmodium falciparum [2], 10%; in the assay with HepG2, 49%.

Turning to `COc1cc(NCC2(CNCc3cn(Cc4ccccc4)c4ccccc34)CCCCC2)nc2ccccc12.Cl`, the Inhibition in the assay with Plasmodium falciparum [1] is on record as 95%; with Plasmodium falciparum [2], 12%; with HepG2 it was 65%.

Consider `O=C(NCCN1CCCC1)N1CCCN(c2ncnc3cc(-c4ccc(Cl)cc4)sc23)CC1.O=C(O)C(F)(F)F`, for which the Inhibition in the assay on Plasmodium falciparum [1] is 96%; in the assay on Plasmodium falciparum [2] it was 32%; with HepG2 it was 13%.

Turning to `CS(=O)(=O)c1cc2c(Nc3ccc(N4CCOCC4)cc3)c(C(N)=O)cnc2cc1Br.Cl`, the Inhibition in the assay with Plasmodium falciparum [1] is 100%; with Plasmodium falciparum [2], 89%; with HepG2 it was 0%.

On to `Cc1cc(-c2ccc(NC(=O)N3CCc4cc(Cl)c(N5CCN(C)CC5)cc43)cc2)ccc1C#N`, for which the Inhibition with Plasmodium falciparum [1] is listed as 100%; in the assay on Plasmodium falciparum [2], 83%; in the assay on HepG2 it was 100%.

With `CCCOc1cc(OCCC)cc(-c2ccc(C(=O)Nc3ccc4ccc(C)nc4c3)c(=O)[nH]2)c1`, the Inhibition in the assay with Plasmodium falciparum [1] is 100%; in the assay with Plasmodium falciparum [2], 76%; in the assay with HepG2, 11%.

In the case of `CC(C)NCc1cccc(-c2cccc(NC(=O)c3ccc(C#N)cc3)c2)c1.O=C(O)C(F)(F)F`, the Inhibition is listed as 97% in the assay on Plasmodium falciparum [1], 20% with Plasmodium falciparum [2] and 18% in the assay with HepG2.

Consider `Cc1cccc2nc(-c3ccc(-c4cccc(NC(=O)CN5CCN(C)CC5)c4)s3)[nH]c12`, for which the Inhibition worked out at 96% with Plasmodium falciparum [1], 51% in the assay on Plasmodium falciparum [2] and 7% in the assay with HepG2.

For the compound `Cc1cc(CN2CC[C@H](NC(=O)c3ccc(Cl)c(Cl)c3)C2)ccc1OC1CCN(Cc2ccccc2)CC1.O=C(O)C(F)(F)F`, the Inhibition turned out to be 98% with Plasmodium falciparum [1], 29% in the assay with Plasmodium falciparum [2] and 59% with HepG2.

Regarding `Cc1nnc(-c2ccc3ccccc3c2)c2cn(-c3cccc([N+](=O)[O-])c3)nc12`, the Inhibition in the assay on Plasmodium falciparum [1] was 91%; in the assay with Plasmodium falciparum [2] it was 67%; in the assay on HepG2 it was 29%.

In the case of `c1ccc(Oc2ccc(Nc3ccnc4cc(-c5ccc(CN6CCCCC6)o5)ccc34)cc2)nc1`, the Inhibition with Plasmodium falciparum [1] turned out to be 100%; in the assay on Plasmodium falciparum [2], 100%; with HepG2, 18%.

As for `Nc1ccc2[nH]cc(C3CCN(CCC4CCN(C(=O)/C=C/c5ccc(Cl)c(Cl)c5)CC4)CC3)c2n1`, the values for the Inhibition in the assay on Plasmodium falciparum [1], in the assay on Plasmodium falciparum [2] and with HepG2 were 100%, 78% and 27%, respectively.

As for `C=CCCCNCC(NCCCNc1cc(=O)c2ccccc2[nH]1)c1cc(Br)cc(Br)c1` (configuration not stated), the Inhibition in the assay with Plasmodium falciparum [1] turned out to be 94%; in the assay on Plasmodium falciparum [2], 19%; in the assay with HepG2 it was 0%.

Regarding `Cc1cccc2nc(-c3cccc(-c4cccc(NC(=O)C(C)CN5CCN(C)CC5)c4)c3)[nH]c12` (configuration not stated), the Inhibition is given as 99% in the assay on Plasmodium falciparum [1], 99% in the assay with Plasmodium falciparum [2] and 17% in the assay with HepG2.

`O=C(Nc1cc(Cl)c(Cl)cc1NC(=O)c1cccc(-c2ccccc2)c1O)c1cccc(-c2ccccc2)c1O`: the values for the Inhibition with Plasmodium falciparum [1], in the assay with Plasmodium falciparum [2] and in the assay on HepG2 were 100%, 100% and 79%, respectively.

`NCc1ccc(CNCc2ccc(-c3ccc(-c4nc5cc(C(F)(F)F)ccc5[nH]4)s3)cc2)cc1.O=C(O)C(F)(F)F`: the Inhibition with Plasmodium falciparum [1] stood at 95%; in the assay on Plasmodium falciparum [2] it was 92%; with HepG2, 34%.

Regarding `Cc1cccc(Nc2nc(C)cc(N3CCCN(CC4CCCCC4)CC3)n2)c1`, the figures for the Inhibition with Plasmodium falciparum [1], in the assay on Plasmodium falciparum [2] and in the assay on HepG2 were 83%, 21% and 20%, respectively.

Take `O=C(Nc1ccc(-c2nc3ccccc3[nH]2)cc1)c1ccc(S(=O)(=O)N2CCCCC2)cc1`: the Inhibition in the assay on Plasmodium falciparum [1] is recorded as 95%; in the assay on Plasmodium falciparum [2] it was 6%; in the assay on HepG2, 23%.

In the case of `Oc1ccc(Cl)cc1CN1CCC2(CCCN(CC3CCC3)C2)C1` (configuration not stated), the Inhibition was 100% in the assay with Plasmodium falciparum [1], 94% in the assay on Plasmodium falciparum [2] and 5% in the assay with HepG2.

On to `CC(C)CNCc1ccc(-c2cccc(CNC3CCN(Cc4ccccc4)CC3)c2)cc1.O=C(O)C(F)(F)F`, for which the Inhibition amounted to 100% in the assay with Plasmodium falciparum [1], 100% in the assay on Plasmodium falciparum [2] and 34% with HepG2.

As for `Cc1cc(N[C@@H](Cc2ccccc2)C(=O)NCc2cccs2)nc(NCCc2ccccn2)n1.O=C(O)C(F)(F)F`, the Inhibition with Plasmodium falciparum [1] is on record as 93%; in the assay on Plasmodium falciparum [2] it was 49%; in the assay with HepG2 it was 0%.

In the case of `CC(C)Sc1nc2c(c(=O)n1Cc1ccco1)C1(CCCC1)Cc1ccccc1-2`, the Inhibition in the assay on Plasmodium falciparum [1] turned out to be 98%; in the assay on Plasmodium falciparum [2] it was 10%; in the assay with HepG2, 8%.

`CN(C(=O)Nc1ccc(C(F)(F)F)cc1)C1CCN(CCCCCNC(=O)/C=C/c2ccc(Cl)c(Cl)c2)CC1`: the Inhibition in the assay on Plasmodium falciparum [1] was 100%; with Plasmodium falciparum [2], 38%; with HepG2 it was 57%.

`CS(=O)(=O)c1ccc(OCCCN(Cc2ccccc2C(F)(F)F)c2ccc(C#N)c(C(F)(F)F)c2)cc1`: the Inhibition was found to be 94% in the assay on Plasmodium falciparum [1], 76% in the assay with Plasmodium falciparum [2] and 4% with HepG2.

For `O=C(NC1CCN(Cc2ccccc2)CC1)c1ccc(-c2nc3cc(F)c(F)cc3[nH]2)s1`, the Inhibition was found to be 100% in the assay on Plasmodium falciparum [1], 97% with Plasmodium falciparum [2] and 6% with HepG2.

Take `Nc1cnc(C#Cc2cc3ncnc(N(CCN4CCOCC4)c4ccc(OCc5cccc(F)c5)c(Cl)c4)c3s2)cn1`: the Inhibition in the assay on Plasmodium falciparum [1] stood at 87%; with Plasmodium falciparum [2] it was 57%; in the assay with HepG2, 0%.

Turning to `O=C(/C=C/c1ccc(Cl)c(Cl)c1)N1CCC(CCN2CCC(c3c[nH]c4ccccc34)CC2)CC1`, the values for the Inhibition in the assay with Plasmodium falciparum [1], in the assay on Plasmodium falciparum [2] and in the assay with HepG2 were 100%, 44% and 56%, respectively.

With `CCNc1cc(C(=O)N[C@@H](Cc2ccccc2)[C@H](O)CNCc2cccc(OC)c2C)cc(N2CCCCS2(=O)=O)c1.O=CO`, the Inhibition is reported as 97% in the assay on Plasmodium falciparum [1], 98% with Plasmodium falciparum [2] and 8% with HepG2.

As to `COCCNCc1cccc(-c2cc3nccc(Nc4ccc(Oc5ccccc5)cc4)c3cc2Cl)c1`, the Inhibition in the assay on Plasmodium falciparum [1] is 99%; with Plasmodium falciparum [2], 99%; with HepG2 it was 0%.

What is called Inhibition is the percentage by which the read-out fell short of the control.
